Assay outcomes: PubChem, National Center for Advancing Translational Sciences (NCATS)
Shown are actives, neighbours in structure and some others; about 6.5% of the full set was active somewhere.
Vaccinia mCherry: vaccinia inhibition (mCherry reporter). Vaccinia virus mCherry reporter infection, fluorescence. 0.63% of 310,000 active. AID 720579. Potency, µM (top dose mostly 36.5 µM), for the others: top-dose activity change, negative = inhibition, actives largely listed as inhibitors; calls by dose curve; tested in A549 cells; note: potency is the fitted concentration of half-maximal effect; nearly all actives have a fitted effect of over 35% in size
Vaccinia Venus: inhibitors of vaccinia virus (Venus reporter) | Vaccinia virus Venus reporter expression, fluorescence | Potency, µM (doses to about 36.5 µM), for the others: top-dose activity change, negative = inhibition, usual class: inhibitors | 0.46% of 330,000 active; calls by dose curve; tested in A549 cells; note: potency is the fitted concentration of half-maximal effect; nearly all actives have a fitted effect of over 30% in size
FMDV inh: antivirals against foot and mouth disease virus; 1.2% of 410,000 active; Potency, µM (series often up to 57.9 µM), inactives show at the highest dose activity change, negative = inhibition, most hits filed as inhibitors; FMDV antiviral cell-based qHTS; AID 1159524; calls by dose curve; tested in HEK293T cells; note: read-out not given here; potency is the fitted concentration of half-maximal effect; nearly all actives have a fitted effect of over 45% in size
HCMV antiviral: blocks human cytomegalovirus replication; HFF cells, HCMV-luciferase reporter, 72 h; hits give low values; activity change, negative = inhibition, % at 57.5 µM; 4.5% of 410,000 active; in the data active = activity change below about -60%; inconclusive = no clear call, values can overlap the other calls; inactive = above about -39%
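After 16 h attachment at 37C, HFF cells received test compound and HCMV-luciferase (1 PFU/cell); reporter luminescence read 72 h later, data normalized against buffer-only and known inhibitor Salinomycin.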
LASV entry inh: inhibitors of Lassa virus binding or cell entry; Lassa virus pseudotype entry inhibition, cell reporter; Potency, µM (highest dose often 37.9 µM), without a hit: at the top dose activity change, negative = inhibition, usual class: inhibitors; 1.2% of 300,000 active; calls by dose curve; tested in HEK293 cells; note: potency is the fitted concentration of half-maximal effect; nearly all actives have a fitted effect of over 50% in size
Marburg entry inh: Marburg virus entry inhibition | Potency, µM (doses to about 37.8 µM), for the others: at the top dose activity change, negative = inhibition, most hits filed as inhibitors | Marburg virus pseudotyped entry inhibition, cell reporter | AID 540276 | 1.8% of 300,000 active; calls by dose curve; tested in HEK293 cells; note: potency is the fitted concentration of half-maximal effect
* marks the source's active call; other numbers are inactive results; i = inactive; ? = inconclusive; nt = no result shown; + = active, no number; ! = not confirmed by another sample; [ ] = dose if it differs, or a comment. % is set by controls: 0 for no effect and ±100 for the full control effect.

SMILES | Vaccinia mCherry | Vaccinia Venus | FMDV inh | HCMV antiviral | LASV entry inh | Marburg entry inh
COc1ccc(NC(=O)N2CCN(c3nc(-c4cccc(OC)c4)cs3)CC2)cc1 | nt | nt | 20µM* | -91.5* | ? | 23.1µM*
Oc1ccccc1Cn1c(-c2ccccc2O)nc2ccccc21 | nt | nt | -12.8% | 17.0 | -8.9% | 8.1%
CCOC(=O)/C(C#N)=N/Nc1c(C)n(C)n(-c2ccccc2)c1=O | ? | -6.8% | -4.5% | 3.5 | -25.1%[46.1 µM] | 7.4%[46.1 µM]
CCS(=O)(=O)c1oc(-c2ccc(F)cc2)nc1S(=O)(=O)c1ccc(Br)cc1 | -22.1% | ? | 14.1µM* | -98.7* | ? | ?
O=C(Nc1cccc(S(=O)(=O)NC2=NCCC2)c1)c1cn(-c2ccccc2)nc1-c1ccc(F)cc1 | nt | nt | 25.5% | 2.1 | nt | nt
CCOC(=O)c1c(NC(=O)c2ccc(S(=O)(=O)N3CCC(C)CC3)cc2)sc2c1CCN(C)C2 | -17.2% | ? | -17.8% | -82.3* | 0.3%[46.1 µM] | nt
Cc1cc(Br)ccc1NC(=O)CSc1c2c(nc3ccccc13)CCC2 | -22.7% | -23.4% | ? | -95.5* | -0.6%[46.1 µM] | ?
O=C(c1ccccn1)N1CCN(S(=O)(=O)c2ccccc2)CC1 | -1.7% | -7.2% | -16.8% | -94.2* | 8.1%[46.1 µM] | 4.7%[46.1 µM]
CC(=O)N1CCN(C(=O)c2sc3ncnc(NCC4CCCO4)c3c2C)CC1 (stereo not drawn) | i | 0.0% | -10.2% | nt | nt | nt
CC(C)Cc1ccc(C(=O)NCCOc2ccccc2)o1 | -12.8% | 1.4% | -2.2% | 20.6 | 2.82µM* | -3.4%[46.1 µM]
CN1CCN(S(=O)(=O)c2ccc(Sc3nnnn3-c3ccccc3)c([N+](=O)[O-])c2)CC1 | -13.3% | -4.8% | 20µM* | 12.5 | 14.8% | ?
O=C(NCc1ccccc1Cl)c1cc(-c2ccccc2)n[nH]1 | -1.8% | -8.5% | 49.4% | 12.6 | -10.4%[46.1 µM] | nt
Cc1cccnc1NC(=O)c1ccc2c(c1)NC(=O)C(C)S2 (stereo not drawn) | i | -6.4% | 0.0% | -26.6 | ? | 9.0%
O[N+]1=CC=CCC1=S.On1ccccc1=S.[Zn] | ? | ? | 8.91µM* | nt | nt | nt
O=C(Cc1ccccc1)NC1CCN(Cc2ccccc2)CC1 | -8.7% | -8.9% | -10.6% | -62.4* | -2.7% | -9.2%[46.1 µM]
Cc1ccc(S(=O)(=O)NCc2ccc(C(=O)N3CCN(c4ccc([N+](=O)[O-])cc4)CC3)cc2)cc1 | nt | nt | ? | -98.3* | nt | nt
Cc1ccc(C(=O)Nc2ccccc2C(N)=O)o1 | nt | nt | 0.0% | 29.1 | ? | 5.8%
CCOC(=O)COc1coc(CN2CCN(c3ccccc3)CC2)cc1=O | -7.8% | -6.4% | -3.0% | -61.0* | 20.7%[46.1 µM] | -0.3%[46.1 µM]
O=C(CNC(=S)NC(=O)C1CCCCC1)c1ccccc1 | -14.8% | -10.9% | 42.8% | -78.8* | 12.5% | ?
Cc1cnc(SCc2ccccn2)nc1C1CCCN(C(=O)c2cc3ccccc3oc2=O)C1 (stereo not drawn) | -10.2% | -12.9% | -27.9% | nt | nt | nt
O=C(Nc1ccc(N2CCCCC2)cc1)c1ccc([N+](=O)[O-])o1 | ? | -24.0% | -5.8% | -96.0* | ? | ?
CN(CCO)c1nc(-c2cccs2)nc2ccccc12 | -11.8% | -8.1% | nt | nt | nt | nt
COc1ccc(CCNC(=O)/C(C#N)=C/c2cccc(OCc3ccccc3)c2)cc1OC | -12.9% | -21.5% | 28.2µM* | 27.6 | -19.0% | ?
CC(=O)c1ccc(F)c(-c2cc(C)cc3c2OC(CNC(=O)C(C)n2nc(C)cc2C)C3)c1 (stereo not drawn) | -20.7% | -1.1% | -16.0% | nt | nt | nt
NCC(O)C1CCCCCCC1 (stereo not drawn) | nt | nt | nt | nt | 2.6% | 7.08µM*!
SMILES | Vaccinia mCherry | Vaccinia Venus | FMDV inh | HCMV antiviral | LASV entry inh | Marburg entry inh
CC1CCN(S(=O)(=O)c2cn(CC(=O)Nc3ccc(F)c(Cl)c3)c(=O)c3ccccc23)CC1 | -16.8% | -2.7% | 0.3% | -62.8* | ? | ?
COc1cccc(/C(O)=C2\C(=O)C(=O)N(CCN(C)C)[C@@H]2c2ccc(Br)cc2)c1 | nt | nt | nt | nt | nt | 0.3%[46.1 µM]
C[N+]1(CC(=O)c2ccc(F)cc2)CCc2ccccc2C1 (stereo not drawn) | i | -8.1% | nt | nt | nt | nt
O=C(COc1ccccc1)Nc1ncc2c(n1)CCCC2=O | nt | 15.8% | -0.2% | -61.7* | -3.9% | -18.0%
CC(C)OC(=O)c1cc(NC(=S)Nc2ccc([N+](=O)[O-])cc2)cc(C(=O)OC(C)C)c1 | -8.5% | -17.2% | ? | -85.9* | ? | 14.1µM*
O=C(NCCOc1nc(N2CCCCC2)nc(N2CCCCC2)n1)Nc1ccccc1 | i | -20.8% | 10.3% | ? | -29.1%[46.1 µM] | ?
CCOc1ccc(CSC2=NCCN2)cc1Cl | nt | nt | -14.1% | 35.0 | ? | 14.6µM*
COc1ccc(C(=O)CSc2nc(=O)n(Cc3cccnc3)c3c2CCC3)cc1 | -25.4% | -18.0% | 4.0% | -27.7 | 0.5% | 0.6%
O=C(N[C@@H]1CC[C@H](CCn2cc(-c3ccccn3)nn2)O[C@@H]1CO)c1ccncc1 | -2.7% | -11.6% | -16.9% | -11.8 | nt | nt
COc1cc2ccc(=O)oc2cc1O | 12.8% | 0.8% | ? | 0.0 | nt | nt
O=C(NC1CCCCC1)c1cnn2c1NC(=C1CC1)C=C2C(F)F | -22.9% | ? | nt | nt | nt | nt
COc1ccc(C2CC(=O)c3cnc(N4CCN(Cc5ccccc5)CC4)nc3C2)cc1 (stereo not drawn) | -26.1% | -22.1% | 22.4µM* | -13.6 | ? | ?
Cc1cc(C)c(C)c(S(=O)(=O)NCc2ccc(C(=O)NCC3CCCO3)cc2)c1C (stereo not drawn) | nt | nt | -14.0% | 6.3 | nt | nt
CCS(=O)(=O)c1nc(S(=O)(=O)c2ccc(Cl)cc2)c(N2CCc3ccccc3C2)s1 | -15.1% | 1.4% | 9.1% | -72.5* | ? | ?
COc1ccc(OC)c(S(=O)(=O)N2CCCc3ccccc32)c1 | nt | -7.4% | 8.4% | -102.0* | 23.0% | ?
O=C(c1ccccc1F)N1C[C@@H]2[C@H](c3ccccc31)[C@H](CO)N2C(=O)c1ccccc1 | nt | nt | nt | -4.9 | nt | nt
CCC1CSC(Nc2ccc(C(=O)/C=C/c3cccc(C)c3)cc2)=N1 (stereo not drawn) | nt | nt | -24.4% | -63.2* | 5.4% | ?
CCOC(=O)COc1ccc(C2C(C(=O)OC)=C(C)NC3=C2C(=O)c2ccccc23)cc1Cl (stereo not drawn) | -8.7% | 3.1% | -14.3% | -101.8* | 4.2%[46.1 µM] | 3.2%[46.1 µM]
COc1ccc2[nH]cc(CCNC(C)=O)c2c1 | -2.1% | -15.9% | -18.6% | -1.6 | 0.4% | ?
COc1ccc(OC)c2c(/C=C/c3ccc(N(C)C)cc3)ccnc12 | -15.6% | 6.0% | nt | nt | nt | nt
C/C(CC(=O)N1CCCC1)=N\NC(=O)c1cc2ccccc2cc1O | nt | nt | 0.0% | ? | nt | nt
O=C1c2cccc3cccc(c23)C(=O)N1CCO | -13.6% | 1.2% | -14.0% | ? | nt | nt
NC1(C(=O)O)CCCCC1 | nt | nt | nt | nt | 4.8% | ?
